# The whole screen tested about 2,400 compounds, of which about 220 (9.2%) were called active. The sample as a whole holds a higher share of actives than the screen did. A number with no mark means an inactive call.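 How the source made its calls: active means signal change above the mean of dofetilide-free buffer controls plus 3 SD, so a positive margin; inactive means the rest.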
# Test: thallium signal changes without hERG – cell-based, CHO-K1 parental line, FluxOR thallium flux, counter-screen for hERG block protection project, confirmation (AID 1839);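 further: compounds applied alone with no dofetilide to cells lacking hERG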
# Conditions: CHO-K1 parental cells, FluxOR thallium flux fluorescence; at 10 µM
row,Compound,"signal change vs control minus 3*SD hit threshold (margin above threshold, higher = more increase)"
1,O=c1c2cc(Cl)ccc2nc(-c2ccc(Cl)c(Cl)c2)n1O,62.4% (active)
2,CSc1nc2sc3c(c2c(=S)[nH]1)CC(C)(C)OC3,31.8% (active)
3,CCOC(=O)C1=NN(C(=O)c2ccc(C)cc2)C(O)(c2ccc(Cl)cc2)C1 (stereo unspecified),50.6% (active)
4,N#Cc1c(-c2ccco2)c2c([nH]c1=S)CCCC2,-29.5%
5,Cc1nc(-c2nc(-c3c(C(=O)NNC(=O)c4ccc(Cl)cc4)noc3C)cs2)cs1,-33.4%
6,Cc1csc(NC(=S)NC(=O)c2ccccc2)n1,-14.7%
7,COc1ccc(C2/C(=C(/O)c3ccc(Br)cc3)C(=O)C(=O)N2C)cc1 (stereo unspecified),-34.2%
8,Oc1c(Cl)cc(Cl)cc1/C=N/c1nccs1,-6.3%
9,COc1ccc(-n2c(=S)[nH]c3ccccc3c2=S)cc1,-30.8%
10,N#Cc1ccc(-c2nc3ccc(Br)cc3c(=O)n2O)cc1,-5.1%
11,COc1ccc(NC(=S)NC(=O)c2csnn2)cc1,9.6% (active)
12,S=c1nc(-c2ccc(Br)cc2)[nH]c2ccccc12,53.6% (active)
13,Cc1cccc(C)c1NC(=S)NC(=O)c1ccc(Br)o1,18.7% (active)
14,COc1ccc(C(=O)CC(=O)C(=O)Nc2ccc(Cl)cc2)cc1,-16.3%
15,CC1CCc2c(sc3[nH]c(=S)n(C)c(=O)c23)C1 (stereo unspecified),23.8% (active)
16,CC(C)(C)Cc1nnc(NC(=O)c2ccco2)s1,-32.3%
17,CC(=O)Nc1ccc(NC(=O)CSc2ncc(C(=O)Nc3ccc(Cl)cc3)c(=O)n2C)cc1,-22.1%
18,CN(c1ccccc1)S(=O)(=O)c1ccc(Cl)c(C(=O)Nc2nn[nH]n2)c1,-24.2%
19,Cc1nn(C)c(C(=O)NC(=S)Nc2ccc([N+](=O)[O-])cc2)c1Cl,-13.2%
20,CCOc1ccc2[nH]c(=O)c(CN(Cc3ccc(C)cc3)C(=O)N3CCCC3)cc2c1,-28%
21,COc1ccc2nc(/N=C/c3c(C)[nH]n(-c4ccc(C)cc4C)c3=O)sc2c1,22.3% (active)
22,CC(C)n1c(=S)[nH]c2scc(-c3cccs3)c2c1=O,28.9% (active)

row,Compound,"signal change vs control minus 3*SD hit threshold (margin above threshold, higher = more increase)"
1,O=[N+]([O-])c1cc(S(=O)(=O)/N=C(/c2ccccc2)N2CCOCC2)ccc1Cl,-31.7%
2,CCOc1ccc2nc(/N=C/c3nc(-c4ccc(Br)cc4)oc3O)sc2c1,-17.1%
3,CC12CCC(C/C1=N\N=C1\NC(=O)/C(=C\c3ccc(Cl)cc3)S1)C2(C)C (stereo unspecified),-20.2%
4,CCN(CC)CCCN1C(=O)c2oc3ccccc3c(=O)c2C1c1cccs1 (stereo unspecified),-15.9%
5,C=CCn1c(SCC(N)=O)nc2scc(-c3ccc(C)o3)c2c1=O,-20.7%
6,Cc1ccc(O)c(C(=O)CC(=O)c2ccccc2Cl)c1,-27.9%
7,COCCn1nnnc1C(c1ccc(C(F)(F)F)cc1)N1CCOCC1 (stereo unspecified),-34%
8,Cc1ccc(NC(=S)NC(=O)c2ccc(Br)o2)c(C)c1,-19.5%
9,COc1ccc(OC)c(NC(=O)COC(=O)c2ccc(-n3cnnn3)cc2)c1,-34.5%
10,Cc1cccc(NC(=O)CN2C(=O)S/C(=C\c3cccn3-c3cccc(C(=O)O)c3)C2=O)c1,-27.2%
11,O=C(NC(=S)Nc1cccc(C(F)(F)F)c1)c1csnn1,52.4% (active)
12,Cc1onc(-c2ccccc2)c1C(=O)NC(=S)Nc1sc2c(c1C#N)CCC(C)C2 (stereo unspecified),-18.7%
13,O=C(O)CN1C(=O)c2ccc(Oc3ccc4c(c3)C(=O)N(CC(=O)O)C4=O)cc2C1=O,-18.4%
14,S=c1[nH]cnc2scc(-c3ccc(Cl)cc3)c12,-13.3%
15,O=[N+]([O-])c1cccnc1Sc1n[nH]c(-c2ccc(Cl)cc2)n1,-19.6%
16,Cc1cc2c(cc(C(=O)OC(C(=O)NCc3ccco3)C(C)C)n2C)o1 (stereo unspecified),-12.7%
17,C/C(=N\NC(=O)c1cc2ccccc2cc1O)c1ccccn1,-32.4%
18,Cc1ccc(/C=N/NC(=O)c2cc(C)oc2C)o1,-22.9%
19,CC(C)c1ccc(OCC(=O)NN2C(=O)c3ccccc3C2=O)c(Br)c1,-24%
20,C=CCn1c(=S)[nH]c2scc(-c3ccc(C)o3)c2c1=O,27.1% (active)
21,C[n+]1ccccc1/C=C/c1c(F)cccc1F,-21.1%
22,COc1ccccc1C(=O)NNC(=O)C(=O)NC1CCCCC1,14.6% (active)

row,Compound,"signal change vs control minus 3*SD hit threshold (margin above threshold, higher = more increase)"
1,O=C(O)CSc1nc2ccccc2nc1Cc1ccccc1F,-22.7%
2,CCCCOC(=O)c1ccc(NC(=S)NC(=O)c2c(Cl)cnn2C)cc1,-18.6%
3,Cc1ccc(N=Nc2ccc(O)c3ncccc23)cc1,-33.4%
4,Cc1ccc(NC(=O)c2cc(NC(=O)/C=C\C(=O)O)ccc2N2CCCCC2)cc1,-12.7%
5,CC1=CN2C(=N)/C(=C/c3ccc(Sc4ccc(Cl)cc4)o3)C(=O)N=C2S1,-23.1%
6,O=c1c(Cc2ccccc2)c(O)nc2n1CCCS2,-25.5%
7,O=C(Nc1ccc(Cl)c(Cl)c1)Nc1nnc(CSc2ccccc2)s1,-17.6%
8,Cc1ccccc1NC1=C/C(=N\S(=O)(=O)c2ccc(C(=O)O)cc2)c2ccccc2C1=O,-22%
9,COC(=O)CSc1nc(N2CCCCC2)c2c(c1C#N)CCCC2,-8.9%
10,CC(NC(=O)CCCn1cc([N+](=O)[O-])cn1)c1ccccc1 (stereo unspecified),-29.8%
11,CSC1=C(C#N)C(CC(C)C)C2=C(CCCC2=O)N1 (stereo unspecified),-26.3%
12,O=C(NC(=S)N1CCN(C/C=C/c2ccccc2)CC1)c1ccc(Cl)nc1,-22.6%
13,CCOC(=O)N/N=C/C=C/c1ccccc1[N+](=O)[O-],-14.5%
14,NC(=O)Cn1c2[n+](c3ccccc31)CC(O)CS2 (stereo unspecified),-25.7%
15,O=c1[nH]c2ccc(S(=O)(=O)NCc3ccccc3)cc2[nH]1,-30.8%
16,Cc1nc(-c2ccccc2)cn(O)c1=O,-14.6%
17,c1ccc(CCCNc2ncnc3nc[nH]c23)cc1,-18.5%
18,Cc1ccc(Cn2nnc3c(=O)n(CC(=O)N4CCCc5ccccc54)cnc32)cc1,-24.6%
19,O=C1NC(=S)/C(=C\c2ccc(-c3ccccc3Cl)o2)S1,-34.6%
20,Cc1ccc(Cc2c[nH]c(=S)s2)cc1,-4.6%
21,O=c1c2ccccc2[nH]c(=S)n1C1CCCCC1,-31.6%
22,Clc1cccc(OCCCN2CCCC2)c1Cl,-24.8%

row,Compound,"signal change vs control minus 3*SD hit threshold (margin above threshold, higher = more increase)"
1,COc1ccc(C(=O)Nc2ccccc2C(=O)O)cc1Cl,-30.4%
2,COc1cc(C(=O)Nc2ccc(O)cc2C(=O)O)ccc1OC(C)=O,-19.9%
3,Cc1[nH]n(-c2ccccc2)c(=O)c1N=Nc1ccc(C(N)=O)cc1,-43.3%
4,Cc1cc(C(=O)NNC2CC(=O)N(c3ccc4ccccc4c3)C2=O)c(C)o1 (stereo unspecified),-24.7%
5,Cc1ccc(-c2nc3ccc(Cl)cc3c(=O)n2O)cc1,38% (active)
6,C/C(O)=C/c1nc2ccccc2[nH]c1=O,-30.7%
7,Cc1ccccc1Cn1nc(C)c(NC(=O)c2ccccc2)c1C,11.5% (active)
8,O=C(Nc1ccc2[nH]c(=S)sc2c1)Nc1ccccc1F,-39.7%
9,O=C(c1ccccc1)c1nccn1-c1ccc(Cl)nn1,-27.6%
10,O=C(NC(=S)N1CCCc2ccccc21)c1ccc([N+](=O)[O-])cc1,-14.7%
11,C/C(CC(=O)Nc1ccccn1)=N\NC(=O)C(=O)Nc1cccc(Cl)c1C,-14.9%
12,CCC1(c2ccc(Cl)cc2)NC(=S)N(c2ccccc2)N1 (stereo unspecified),40.1% (active)
13,Cc1ccccc1NC(=S)NC(=O)c1cc(-c2ccccc2)nc2ccccc12,-15.1%
14,COc1cccc(NC(=O)c2nn(-c3ccc(OC)cc3OC)c(=O)c3ccccc23)c1,-26.1%
15,C/C(=N\NC(=O)c1ccoc1C)c1cccc2ccccc12,-5.5%
16,O=C(CCc1ccccc1Cl)Nc1ccc(S(=O)(=O)N2CCOCC2)cc1,-31.3%
17,C[n+]1ccccc1COc1ccc(C(C)(C)C)cc1,-20.4%
18,CCOC(=O)c1nc(C)n(-c2ccc(Cl)cc2)n1,-24.3%
19,COC(=O)C(C)Sc1nnc(Cc2cc(=O)[nH]c(=O)[nH]2)n1-c1cccc(OC)c1 (stereo unspecified),-26%
20,CC(C)(C)NC(=O)C(=O)NNC(=O)c1cccc(Br)c1,-6.8%
21,CCOC(=O)c1cnc(-n2nc(C)cc2C)nc1Nc1cccc(C(=O)O)c1,-22.1%
22,O=C(NC(=S)NCc1ccccc1)c1ccc(Br)o1,39.2% (active)

row,Compound,"signal change vs control minus 3*SD hit threshold (margin above threshold, higher = more increase)"
1,Cc1sc2nc(C(C)C)nc(SCC(=O)NCc3ccco3)c2c1C,-12.6%
2,CCCCCCC1CCC(C(=O)N2CCOCC2)CC1 (stereo unspecified),-21.3%
3,Cc1cc(-c2cccnc2)c(C#N)c(SCc2cccc(F)c2)n1,-37.3%
4,CCCOc1ccc(OC(=O)c2ccc(Br)o2)cc1,-5.2%
5,O=C(Nc1ncc(Br)s1)C(Cc1ccccc1)n1cccc1 (stereo unspecified),6.9% (active)
6,O=C(NC(=S)Nc1ccccc1N1CCCCC1)c1cccs1,-17.4%
7,Cc1cccc(C(=O)NC(=S)N(C)C2CCCCC2)c1,-9.9%
8,Cc1occc1C(=O)NNC(=S)NC(=O)COc1ccc(Cl)cc1Cl,-23.7%
9,Cc1ccccc1C(=O)Nc1nc(=S)ss1,9.5% (active)
10,CCOC(=O)N1CCN(C(=O)CCn2c(=S)[nH]c3ccsc3c2=O)CC1,-14.4%
11,CC(=O)NC1C(Oc2ccccc2C)OC(CO)C(O)C1O (stereo unspecified),-23.9%
12,Cn1nc(C(=O)Nc2ccc3c(c2)OCO3)c2ccccc2c1=O,-35.3%
13,Cc1ccccc1Cc1c(C)nc2c(C(=O)NCc3ccc4c(c3)OCO4)cnn2c1C,-30.9%
14,CCOC(=O)C1=NN(C(=O)c2ccc(OC)cc2)C(O)(c2ccc(Cl)cc2)C1 (stereo unspecified),14.4% (active)
15,O=C(NC(=S)NCCc1ccc(Cl)cc1)c1ccco1,-21.7%
16,Cc1cc(Br)c(NC(=O)COC(=O)C2CC2C)c(Br)c1 (stereo unspecified),-27.2%
17,CCOc1ccc(CC(C(N)=O)C(N)=O)cc1,-32.5%
18,O=c1c2cc(Br)ccc2nc(-c2cccc(Cl)c2)n1O,45.7% (active)
